This is a sample that favours compounds with a hit; in the whole collection about 10% have one here.
JMJD2A Tudor: JMJD2A Tudor domain (human) inhibition; Potency, µM (titrated, usually from 114 µM), inactives show at the highest dose activity change, negative = inhibition, most hits filed as inhibitors; O75164; AID 504339; 390,000 compounds, 4.4% hits; AlphaScreen JMJD2A-Tudor / H3K4me3 peptide binding; also: potency is read from the fitted curve at half-maximal effect; % is scaled to controls: 0 for no effect and ±100 for the full control effect; nearly all actives have a fitted effect of over 50% in size
Target sequence (O75164 whole entry, looked up, the tested form may be a part): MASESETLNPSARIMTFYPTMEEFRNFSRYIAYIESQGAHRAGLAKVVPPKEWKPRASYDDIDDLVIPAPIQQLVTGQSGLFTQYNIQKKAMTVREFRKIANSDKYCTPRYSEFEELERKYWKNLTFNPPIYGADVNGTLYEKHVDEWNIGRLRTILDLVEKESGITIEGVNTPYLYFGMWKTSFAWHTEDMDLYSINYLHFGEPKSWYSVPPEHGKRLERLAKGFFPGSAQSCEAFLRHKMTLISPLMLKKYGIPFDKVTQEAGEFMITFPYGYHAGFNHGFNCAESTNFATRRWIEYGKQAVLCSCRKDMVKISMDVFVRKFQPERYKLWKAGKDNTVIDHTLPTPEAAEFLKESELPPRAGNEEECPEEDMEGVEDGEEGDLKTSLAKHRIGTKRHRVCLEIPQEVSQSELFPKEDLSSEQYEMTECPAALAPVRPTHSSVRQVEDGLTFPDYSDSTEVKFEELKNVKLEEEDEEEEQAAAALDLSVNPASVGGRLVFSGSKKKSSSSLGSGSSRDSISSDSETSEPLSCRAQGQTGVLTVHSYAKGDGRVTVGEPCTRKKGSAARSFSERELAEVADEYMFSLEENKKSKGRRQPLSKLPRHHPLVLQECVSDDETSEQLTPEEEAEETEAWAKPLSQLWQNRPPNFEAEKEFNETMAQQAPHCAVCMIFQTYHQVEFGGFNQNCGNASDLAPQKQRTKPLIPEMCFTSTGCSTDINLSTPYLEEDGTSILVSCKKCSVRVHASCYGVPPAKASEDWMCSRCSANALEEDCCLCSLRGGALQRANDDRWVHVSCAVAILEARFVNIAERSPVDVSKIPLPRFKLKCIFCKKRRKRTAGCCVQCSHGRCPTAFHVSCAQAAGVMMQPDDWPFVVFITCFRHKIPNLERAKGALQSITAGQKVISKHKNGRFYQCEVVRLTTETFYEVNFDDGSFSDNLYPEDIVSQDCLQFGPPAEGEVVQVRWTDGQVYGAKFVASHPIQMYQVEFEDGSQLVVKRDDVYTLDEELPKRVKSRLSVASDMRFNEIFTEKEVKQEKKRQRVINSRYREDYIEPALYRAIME
Six1-Eya2 inh: inhibitors of human Six1/Eya2 interaction; Q15475+O00167; AlphaScreen GST-Six1/His-Eya2 binding, biochemical; active compounds read low; activity change, % (no concentration beside the values); 360,000 compounds, 0.56% hits; in the data active = activity change below about -65%; inconclusive = mostly about -30% to -63%; also: % is scaled to controls: 0 for no effect and ±100 for the full control effect
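AlphaScreen luminescence read after one hour at 37 °C in darkness. Pin-transferred compounds met GST-Six1 and His-Eya2 protein (5X stock 250 nM/500 nM) plus glutathione donor and Ni-chelate acceptor beads (5X, 50 ug/mL).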
BAZ2B block: BAZ2B (human) inhibition; Q9UIF8; AlphaScreen BAZ2B-H3K14Ac peptide displacement; Potency, µM (highest dose often 114 µM), inactives show at the top dose activity change, negative = inhibition, most hits filed as inhibitors; 360,000 compounds, 4.4% hits; AID 504333; also: potency is read from the fitted curve at half-maximal effect; % is scaled to controls: 0 for no effect and ±100 for the full control effect; nearly all actives have a fitted effect of over 60% in size
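BAZ2B 50 nM plus b-H3(5-23)K14Ac 50 nM, PBS pH 7.4/0.01% Tween-20, 30 min RT; compound added (max 110 uM), 30 min RT; streptavidin donor/Ni-chelate acceptor beads 10 ug/mL final, 20 min dark; AlphaScreen read.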
CtBP-E1A blk: CtBP/E1A binding inhibition; activity change, % (concentration not given with the values); 340,000 compounds, 0.49% hits; AlphaScreen GST-E1A/His-CtBP binding, 1536-well; active compounds read low; in the data active = activity change below about -65%; inconclusive = mostly about -30% to -63%; also: % is scaled to controls: 0 for no effect and ±100 for the full control effect
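In 5 uL wells, 23 nL compound meets equimolar GST-E1A and His-CtBP (5X stock 125 nM each) for 2 h, 37 °C. Beads (5X, 50 ug/mL) then 1 h, 37 °C, dark.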
HP1b chromo inh: blocks HP1-beta chromodomain binding to methylated histone tails | P83916 | 390,000 compounds, 0.56% hits | Potency, µM (series often up to 114 µM), without a hit: at the top dose activity change, negative = inhibition, actives largely listed as inhibitors | AlphaScreen HP1-beta / biotin-H3K9me3 peptide binding; also: potency is read from the fitted curve at half-maximal effect; nearly all actives have a fitted effect of over 70% in size
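AlphaScreen: HP1-beta (50 nM) preformed 30 min with biotin-H3(1-18)K9me3 peptide (50 nM) in PBS pH 7.4, 0.01% Tween-20. Compound added for 30 min at RT, then streptavidin donor/nickel chelate acceptor beads (10 ug/mL) for 30 min.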
G9a block: blocks human histone lysine methyltransferase G9a; G9a H3K9 monomethylation, AlphaScreen, 2 h; Potency, µM (top dose mostly 102 µM), for inactives: at the highest dose activity, negative = inhibition, most hits filed as inhibitors; 350,000 compounds, 8.8% hits; AID 504332; also: potency is read from the fitted curve at half-maximal effect; % is scaled to controls: 0 for no effect and ±100 for the full control effect; nearly all actives have a fitted effect of over 75% in size
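Using a bead-based AlphaScreen, monomethylated H3K9 product from 2 h room-temperature reactions (G9a 20 nM, peptide 500 nM, SAM 20 uM) was detected with 0.5 ug/mL rabbit anti-H3K9me1 antibody.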
* = called active by the depositor; ? = inconclusive; · = no result given; [ ] = remark or other dose. Unless noted, calls follow the shape of the dose curve; as a rule, active = well fitted inhibition curve with a large enough effect; inconclusive = small, poorly fitted or top-dose-only effect; inactive = no such curve, though single readings can be large or run the other way.

SMILES	JMJD2A Tudor	Six1-Eya2 inh	BAZ2B block	CtBP-E1A blk	HP1b chromo inh	G9a block
COC(=O)c1ccc(/C=N/NC(=O)CC(=O)NCc2cccnc2)cc1	-7.0%	-8.9	-1.2%	-2.1	20.4%	6.8%
CC1(c2ccccc2)NC(=O)N(CC(=O)Nc2ccccc2N2CCCCC2)C1=O (stereo not drawn)	-9.6%	2.6	-3.5%	-0.1	5.1%	7.5%[0.501 µM]
COc1cccc(-c2cc(C(=O)NCc3ccccc3)[nH]n2)c1	-9.9%	·	2.6%	·	-17.1%	-4.5%[59 µM]
CCn1c(SC(C)C)nnc1C1CCN(S(=O)(=O)c2ccc(OC)cc2)CC1	44.7µM*	0.2	-5.8%	5.2	54.5%	?
O=C1CCc2nc3ccccc3c(=O)n2N1	?	-1.9	56.2µM*	1.1	27.1%	-50.3%[12.7 µM]
Cc1nnc(N/N=C/c2c[nH]c3ccccc23)[nH]c1=O	-24.6%	-0.7	?	?	38.5%	·
COc1ccc(C(C[N+](=O)[O-])c2c(-c3ccccc3)cc3ccccn23)cc1 (stereo not drawn)	?	-15.7	-34.9%	-10.0	?	?
Cn1c(SCc2ccccn2)nnc1-c1ccccc1	-14.2%	5.4	15.9%	-14.6	26.7%	·
COc1ccc(OCC(O)CN(CC(O)COc2ccc(OC)cc2)c2cccc(O)c2)cc1 (stereo not drawn)	?	-12.8	44.7µM*	-17.9	-15.5%	50.1µM*
COc1ccc(S(=O)(=O)N2CC(=O)Nc3ccccc32)cc1C	-13.8%	0.5	-4.2%	-1.9	29.7%	24.8%
CC(=O)c1sc(Nc2ccccn2)nc1C	9.5%	-10.9	50.1µM*	-4.4	28.1%	-5.9%[59 µM]
Cc1ccc(CN2CCN(CC3CC4C=CC3C4)CC2)cc1 (stereo not drawn)	5.62µM*	0.0	28.2µM*	-1.4	?	?
CC(=O)N1CCC(=NNS(=O)(=O)c2cccc([N+](=O)[O-])c2)CC1	-16.7%	3.5	-0.5%	-20.2	51.0%	10µM*
O=C(NCc1ccco1)Nc1cccc([N+](=O)[O-])c1	-24.0%	-11.2	-37.9%	-1.1	-7.6%	29.5%
COCCNC(=S)Nc1ccc(N2CCCCC2)cc1	?	-2.6	50.1µM*	-11.1	?	8.91µM*
O=C1NN=COc2ccccc21	-15.5%	0.0	56.2µM*	-5.0	28.0%	-5.5%[12.7 µM]
CCCOC(=O)C1=C(C)NC2=C(C(=O)CCC2)C1c1ccc(N(C)C)cc1 (stereo not drawn)	-31.5%	-16.5	-50.6%	-11.3	-7.4%	39.8µM*
Cc1onc(-c2c(F)cccc2Cl)c1C(=O)Nc1nnc(C(F)(F)F)s1	7.4%	-12.2	-15.7%	-21.4	16.6%	-18.1%
COc1ccc(NC(=O)Cn2c(=O)n(CCc3ccccc3)c(=O)c3sc4ccccc4c32)cc1	1.0%	·	-2.1%	·	10.4%	12.6%[59 µM]
O=C(OCC(=O)N1CCc2ccccc21)c1c2c(nc3ccccc13)CCCC2	-22.5%	-18.3	-21.4%	-10.3	27.2%	?
O=C(c1ccc(Nc2nc3ccccc3n3nnnc23)cc1)N1CCN(c2ccc(F)cc2)CC1	-2.4%	·	-2.4%	·	31.3%	2.4%[59 µM]
COc1ccccc1-c1nc2s/c(=C\c3cccs3)c(=O)n2n1	-5.3%[11.4 µM]	3.1	-32.8%	-1.4	-37.7%	2.82µM*
COc1cc2[nH]c3c(N4CCN(c5ccc(Cl)cc5)CC4)ncnc3c2cc1OC	-10.9%	-28.0	?	-25.1	28.1%	-1.7%
COC(=O)CS(=O)(=O)c1nnc([C@H](Cc2ccccc2)NC(=O)OC(C)(C)C)o1	79.4µM*	11.3	6.6%	17.4	4.4%	?
CCC(=O)Nc1ccc2nc3c(=O)[nH]c(=S)[nH]c3nc2c1	56.2µM*	?	50.1µM*	?	?	31.6µM*
SMILES	JMJD2A Tudor	Six1-Eya2 inh	BAZ2B block	CtBP-E1A blk	HP1b chromo inh	G9a block
Cc1ccc(C2(O)CN(c3ccccc3)C3=[N+]2CCS3)cc1 (stereo not drawn)	-28.4%	4.1	?	-17.8	36.0%	5.6%
CCCCn1nnnc1C(CCSC)N1CCN(C/C=C/c2ccccc2)CC1 (stereo not drawn)	·	-11.8	·	-8.2	·	·
COc1cc(OC)c(OC)cc1CN1CCSCC1	3.16µM*	-2.0	79.4µM*	3.3	?	?
Cc1ccc(-c2cc(C(=O)N3CC(C)CC(C)C3)c3ccccc3n2)o1 (stereo not drawn)	28.2µM*	-0.3	79.4µM*	1.1	?	8.91µM*
COc1ccccc1Nc1nc(-c2sc(NC(=O)c3cccc(Cl)c3)nc2C)cs1	·	·	?	·	·	31.6µM*
O=C(CCCCCNC(=S)Nc1ccccc1)C[N+](=O)[O-]	-18.6%	7.1	-32.2%	·	6.8%	44.7µM*
CC(C)CN(CCCNC(=O)c1cc(=O)[nH]c2ccc(S(=O)(=O)N3CCCC3)cc12)CC(C)C	-11.0%	·	12.8%	·	8.3%	29.0%[59 µM]
Cc1cc(=O)oc2cc(Oc3ncccc3[N+](=O)[O-])ccc12	-12.2%[57.1 µM]	-2.8	?	1.1	20.2%	-27.7%
O=C(COC(=O)c1ccc(Br)o1)Nc1ncc([N+](=O)[O-])s1	?	-27.5	?	3.6	-20.2%	3.16µM*
CCCCCCN1C[C@@H](n2cc(COC(=O)c3ccccc3)nn2)[C@H](O)C[C@@H]1c1ccc(OC)cc1	·	-8.9	·	-1.5	·	·
O=C(O)c1cc(-c2ccco2)nn1-c1ccc(Cl)cc1	50.1µM*	?	50.1µM*	0.1	?	10µM*
Cc1ccc(S(=O)(=O)N(C)Cc2ccc(C(=O)N/N=C3\CCCC(=O)C3)cc2)cc1	-12.9%	0.6	-1.7%	0.7	32.4%	-12.5%[59 µM]
COc1ccc(S(=O)(=O)N2CCN3CCCC3C2)cc1 (stereo not drawn)	0.7%	1.9	10.7%	4.6	28.1%	10.9%
O=C(Cn1c2[n+](c3ccc(C(F)(F)F)cc31)CCCCC2)c1cccc([N+](=O)[O-])c1	-16.3%	6.9	-12.9%	·	31.0%	?
CN(C(=O)CSc1nc2ccc(NC(=O)CCc3ccccc3)cc2s1)c1ccccc1	-14.2%	·	-12.9%	·	28.5%	-1.6%[59 µM]
C=CCNC(=O)c1ccccc1NC(=O)C1CCN(S(=O)(=O)c2ccc(SC)cc2)CC1	-7.0%	-3.3	50.1µM*	0.0	-3.0%	10.0%
O=C(O)C(O)c1ccco1 (stereo not drawn)	22.4µM*	?	8.91µM*	·	?	11.2µM*
O=C(Cc1ccc(S(=O)(=O)N2CCOCC2)s1)Nc1ccccc1Br	?	-3.0	70.8µM*	·	-6.3%	·
COc1ccc(OCC(O)CN2CCCC2)cc1 (stereo not drawn)	79.4µM*	1.8	?	·	-22.3%	·

High-throughput results deposited in PubChem by National Center for Advancing Translational Sciences (NCATS).
